Our source for the outcome and Potency values is PubChem BioAssay (Tox21).

Where “and” joins values, the source holds several entries; their conditions need not be identical. Equal values may be shown once. Records with an inconclusive call do not appear. Calls of active or inactive are those of the source. Unless noted, calls come from the whole dose curve; as a rule, active = well fitted curve in the direction sought with a large enough effect in the repeat runs; inconclusive = weak or mixed curves; inactive = no such curve, though single readings can be large; an effect the other way counts as inactive or inconclusive.

Test [1] can be described thus: qHTS assay to identify small molecule agonists of the androgen receptor (AR) signaling pathway in the presence of an antagonist - cell viability counter screen (AID 1259379).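 Note: MDA-kb2 human breast cancer cells carrying an MMTV luciferase reporter; series mostly up to about 92 µM; nearly all actives have a fitted effect of over 25% in size.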 In a few lines:
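Cells: MDA-kb2 (MMTV-luc, AR and GR elements), 3,000/well, 5 hr settle. Added: nilutamide 3.0uM final, then compounds (15 conc.). Incubation: 16 hr, 37C, no CO2. Read-out: CellTiter-Fluor, 1 hr, fluorescence.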
(In general: qHTS replaces the single test concentration by a dilution series.)

The nature of test [2]: qHTS assay to identify small molecule antagonists of the estrogen receptor beta (ER-beta) signaling pathway - cell viability counter screen (AID 1259382).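 Note: HEK293T cells carrying ER-beta-UAS-bla reporter stimulated with estradiol; series mostly up to about 92 µM; nearly all actives have a fitted effect of over 55% in size.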 A digest of the protocol: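 Cells: ER-beta-UAS-bla HEK293T, 2,000/well, 2% CS-FBS, 6 hr settle. Cpd + E2 (1nM final), 16 hr, 37C/5% CO2. Bla FRET substrate 2 hr RT, then CellTiter-Glo 30 min RT, luminescence.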
Test [3] is described as follows: qHTS assay to identify small molecule agonists or antagonists of the thyroid stimulating hormone receptor (TSHR) signaling pathway - wild type cell line counter screen (AID 1259384; calls by dose curve). A digest of the protocol: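 Wild-type Hek293 cells, 800/well, 18 h at 37C, then compound with Ro20-1724 for 30 min RT. cAMP by HTRF (cAMP-d2/anti-cAMP cryptate), 1 h RT, fluorescence read. 15 concentrations, triplicates.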

The target in test [4] is Thyrotropin receptor (Homo sapiens) (UniProt P16473). In words: qHTS assay to identify small molecule antagonists of the thyroid stimulating hormone receptor (TSHR) signaling pathway (AID 1259385; calls by dose curve; note: nearly all actives have a fitted effect of over 20% in size). A digest of the protocol: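 TSHR-HEK293 cells (800/well) plated 18 h, then compounds with Ro20-1724 and TSH at 1.5 ng/mL final, 30 min at room temperature. cAMP quantified by HTRF (cAMP-d2/anti-cAMP-cryptate, 1 h); 15 concentrations in triplicate.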
Sequence of Thyrotropin receptor (Homo sapiens) (P16473 whole entry, looked up): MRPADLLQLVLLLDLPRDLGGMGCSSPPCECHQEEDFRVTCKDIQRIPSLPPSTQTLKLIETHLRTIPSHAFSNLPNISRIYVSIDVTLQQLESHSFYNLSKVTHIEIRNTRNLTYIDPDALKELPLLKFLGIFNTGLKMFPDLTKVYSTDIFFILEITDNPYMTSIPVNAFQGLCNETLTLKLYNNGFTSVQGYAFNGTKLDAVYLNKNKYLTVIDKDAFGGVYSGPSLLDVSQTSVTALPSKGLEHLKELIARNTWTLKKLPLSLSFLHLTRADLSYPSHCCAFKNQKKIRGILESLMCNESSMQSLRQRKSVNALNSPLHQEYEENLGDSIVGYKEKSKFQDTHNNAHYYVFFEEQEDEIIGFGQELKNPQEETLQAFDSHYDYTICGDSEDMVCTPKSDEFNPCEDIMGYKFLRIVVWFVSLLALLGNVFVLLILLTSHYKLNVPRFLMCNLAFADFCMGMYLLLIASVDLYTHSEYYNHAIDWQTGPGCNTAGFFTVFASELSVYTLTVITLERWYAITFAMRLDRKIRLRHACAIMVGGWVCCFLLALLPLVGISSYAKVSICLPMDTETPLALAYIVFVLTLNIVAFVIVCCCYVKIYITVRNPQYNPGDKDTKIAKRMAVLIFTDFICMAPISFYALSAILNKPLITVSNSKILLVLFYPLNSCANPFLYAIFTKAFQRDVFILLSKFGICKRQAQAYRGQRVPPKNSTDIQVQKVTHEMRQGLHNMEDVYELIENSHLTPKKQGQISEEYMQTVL

A short description of test [5]: qHTS assay to identify small molecule agonists of the estrogen receptor alpha (ER-alpha) signaling pathway in the presence of an antagonist - cell viability counter screen (AID 1259386).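 Note: series mostly up to about 92 µM; cells exposed to compounds for 22 h at 37 °C before the viability read; nearly all actives have a fitted effect of over 30% in size.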 In a few lines:
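VM7Luc4E2, stripped-serum pre-culture 5 d; 24hr plating; +ICI-182,780 10.0nM final; cpds 15 conc, 22hr, 37C/5% CO2; CellTiter-Fluor added at 21hr, fluorescence 1hr later.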

In test [6] the target is Progesterone receptor (Homo sapiens) (UniProt P06401). In words: qHTS assay to identify small molecule agonists of the progesterone receptor (PR) signaling pathway (AID 1346784; calls by dose curve; note: nearly all actives have a fitted effect of over 30% in size). A digest of the protocol: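 Fluorescence from LiveBLAzer B/G FRET substrate cleavage (2 hr, RT) reported PR activation in PR-UAS-bla HEK 293T cells treated 16 hr at 37C/5% CO2 with compounds; medium contained 2% charcoal-stripped FBS.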
Sequence of Progesterone receptor (Homo sapiens) (P06401 whole entry, looked up): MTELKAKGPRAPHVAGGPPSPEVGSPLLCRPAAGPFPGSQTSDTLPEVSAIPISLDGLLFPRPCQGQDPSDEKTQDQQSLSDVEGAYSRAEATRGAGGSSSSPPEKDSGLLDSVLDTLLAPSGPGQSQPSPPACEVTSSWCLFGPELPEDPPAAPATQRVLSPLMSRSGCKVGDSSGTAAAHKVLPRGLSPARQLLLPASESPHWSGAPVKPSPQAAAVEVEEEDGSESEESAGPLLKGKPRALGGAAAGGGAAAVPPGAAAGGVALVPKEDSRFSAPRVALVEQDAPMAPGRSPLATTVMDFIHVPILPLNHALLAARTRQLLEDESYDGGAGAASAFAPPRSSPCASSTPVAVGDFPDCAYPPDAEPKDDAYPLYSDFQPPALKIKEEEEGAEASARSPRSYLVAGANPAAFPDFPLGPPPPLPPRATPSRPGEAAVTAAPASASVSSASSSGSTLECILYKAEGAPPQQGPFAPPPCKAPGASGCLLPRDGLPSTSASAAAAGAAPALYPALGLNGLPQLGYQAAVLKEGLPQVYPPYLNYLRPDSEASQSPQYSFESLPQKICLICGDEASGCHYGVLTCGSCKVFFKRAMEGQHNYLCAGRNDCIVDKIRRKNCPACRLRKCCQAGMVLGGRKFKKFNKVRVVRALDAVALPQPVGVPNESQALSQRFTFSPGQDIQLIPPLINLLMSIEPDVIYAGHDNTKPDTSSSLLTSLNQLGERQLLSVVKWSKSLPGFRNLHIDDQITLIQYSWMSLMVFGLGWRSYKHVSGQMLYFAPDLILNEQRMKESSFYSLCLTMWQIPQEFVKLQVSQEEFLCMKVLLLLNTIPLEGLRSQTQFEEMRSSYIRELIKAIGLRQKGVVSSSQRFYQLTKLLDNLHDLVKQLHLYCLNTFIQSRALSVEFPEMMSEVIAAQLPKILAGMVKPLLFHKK

Test [7] shares this target. Put plainly: qHTS assay to identify small molecule antagonists of the progesterone receptor (PR) signaling pathway (AID 1346795; active = well fitted inhibition curve with a large enough effect in the signal ratio in the repeat runs, not every such curve was filed as active; the % refers to the signal ratio; note: potency is the fitted concentration of half-maximal effect). In a few lines: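 Fluorescence intensity measured 2 hr after adding beta-lactamase FRET substrate to PR-UAS-bla HEK293T cells that had been co-treated 16 hr with compound and 1 nM R5020 (final concentration) in 2% charcoal-stripped FBS.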
A short description of test [8]: qHTS assay to identify small molecule antagonists of the progesterone receptor (PR) signaling pathway - cell viability counter screen (AID 1346798). Note: series mostly up to about 92 µM; nearly all actives have a fitted effect of over 50% in size. A digest of the protocol: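 CellTiter-Glo luminescence; PR-UAS-bla HEK293T, 3,000 cells/well; compound + R5020, 16 hr, 37C/5% CO2; 30 min RT before read.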
A short description of test [9]: qHTS assay to identify small molecule agonists of the progesterone receptor (PR) signaling pathway - cell viability counter screen (AID 1346799; calls by dose curve; note: nearly all actives have a fitted effect of over 45% in size). In a few lines:
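In parallel with the beta-lactamase readout, cytotoxicity toward PR-UAS-bla HEK293T cells was measured by CellTiter-Glo luminescence following 16 hr compound incubation in 2% charcoal-stripped FBS medium.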

Test [10] is described as follows: qHTS assay to identify small molecule antagonists of the TGF-beta/Smad signaling pathway - cell viability counter screen (AID 1346824). Note: nearly all actives have a fitted effect of over 50% in size. A digest of the protocol:
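SBE-bla HEK 293T cells, incubated overnight, then compound plus 0.25 ng/mL TGF-beta1 (stock added) for 5 hr at 37 C. Viability was read in the same wells by CellTiter-Glo luminescence after 30 min at room temperature.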

A short description of test [11]: qHTS assay to identify small molecule agonists of the TGF-beta/Smad signaling pathway - cell viability counter screen (AID 1346829). Note: top concentration of the series differs between compounds; nearly all actives have a fitted effect of over 45% in size. In a few lines: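 HEK 293T SBE-bla line, 5 hr compound exposure at 37 C, multiplexed CellTiter-Glo viability read by luminescence.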
Test [12] is described as follows: qHTS assay to identify small molecule agonists of the TGF-beta/Smad signaling pathway (AID 1346859; active = well fitted activation curve with a large enough effect in the signal ratio in the repeat runs, not every such curve was filed as active; the % refers to the signal ratio; note: series mostly up to about 77 µM). A digest of the protocol: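 After overnight seeding, SBE-bla HEK 293T cells are dosed with compounds in DMSO and kept 5 hr at 37 C, 5% CO2. LiveBLAzer-type FRET substrate is then applied for 2 hr at room temperature.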
In test [13] the target is Thyrotropin-releasing hormone receptor (Homo sapiens) (UniProt P34981). In words: qHTS assay to identify small molecule antagonists of the thyrotropin-releasing hormone receptor (TRHR) signaling pathway (AID 1346877; active = well fitted inhibition curve with a large enough effect in the repeat runs, not every such curve was filed as active; note: series mostly up to about 51 µM). In a few lines: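 Intracellular calcium fluorescence, read kinetically every second over 3 min, reports TRH-evoked signalling in HEK293 cells carrying TRHR. Test compounds were added 5 min ahead of a 1 nM TRH challenge.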
Sequence of Thyrotropin-releasing hormone receptor (Homo sapiens) (P34981 whole entry, looked up): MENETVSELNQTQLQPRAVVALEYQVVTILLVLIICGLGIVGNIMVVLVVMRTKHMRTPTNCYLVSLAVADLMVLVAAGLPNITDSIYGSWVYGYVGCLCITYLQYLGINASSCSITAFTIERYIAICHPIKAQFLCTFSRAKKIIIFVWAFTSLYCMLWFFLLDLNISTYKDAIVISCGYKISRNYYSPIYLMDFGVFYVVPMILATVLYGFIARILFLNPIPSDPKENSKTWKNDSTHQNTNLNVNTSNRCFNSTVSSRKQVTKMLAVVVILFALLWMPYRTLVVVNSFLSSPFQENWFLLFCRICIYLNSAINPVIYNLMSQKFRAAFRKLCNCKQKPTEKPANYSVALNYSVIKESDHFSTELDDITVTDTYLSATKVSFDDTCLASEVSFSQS

Test [14] has the same target. Put plainly: qHTS assay to identify small molecule agonists of the thyrotropin-releasing hormone receptor (TRHR) signaling pathway (AID 1346891; calls by dose curve;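 note: HEK293 cells expressing TRHR with calcium dye readout; series mostly up to about 58 µM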). In a few lines: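 Compounds were tested as agonists at 15 concentrations, in triplicate, on TRHR-Hek293 cells; calcium-sensitive dye fluorescence was recorded for 3 min following addition.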
Test [15] in a line: Human pregnane X receptor (PXR) small molecule agonists, qHTS cell viability counter screen (AID 1346977). Note: nearly all actives have a fitted effect of over 50% in size. A digest of the protocol:
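Viability counter screen: CellTiter-Fluor signal in PXR-Luc HepG2 cells, 24hr compound exposure, 37C, 5% CO2.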

A short description of test [16]: Caspase-3/7 induction in CHO-K1 cells by small molecules, qHTS cell viability counter screen (AID 1346979). Note: nearly all actives have a fitted effect of over 35% in size. In a few lines: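 Viability readout by fluorescence (CellTiter-Fluor) on wild-type CHO-K1 cells exposed for 16hr at 37C and 5% CO2 to compounds delivered in DMSO; reagent incubated 1hr before reading.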
The target of test [17] is Estrogen receptor (Homo sapiens) (UniProt P03372). In words: qHTS assay to identify small molecule agonists of the estrogen receptor alpha (ER-alpha) signaling pathway in the presence of an antagonist (AID 1259383; calls by dose curve; note: top concentration of the series differs between compounds; nearly all actives have a fitted effect of over 15% in size). In a few lines:
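VM7Luc4E2, endog. ER-alpha + 4×ERE-luc; charcoal-stripped FBS, phenol red-free, 5 d; 24hr plating; +10.0nM ICI-182,780 (final); cpds 15 conc, 22hr, 37C/5% CO2; ONE-Glo luminescence.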

Test [18] can be described thus: Caspase-3/7 induction in HepG2 cells by small molecules, qHTS assay (AID 1346978). Note: nearly all actives have a fitted effect of over 15% in size. A digest of the protocol:
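Wild-type HepG2 cells, 2,000/well, settled 5 hr at 37 C and 5% CO2, then compound-treated for 17 hr; caspase-3/7 activity read by luminescent Caspase-Glo 3/7 after 30 min at room temperature.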

Sequence of Estrogen receptor (Homo sapiens) (P03372 whole entry, looked up): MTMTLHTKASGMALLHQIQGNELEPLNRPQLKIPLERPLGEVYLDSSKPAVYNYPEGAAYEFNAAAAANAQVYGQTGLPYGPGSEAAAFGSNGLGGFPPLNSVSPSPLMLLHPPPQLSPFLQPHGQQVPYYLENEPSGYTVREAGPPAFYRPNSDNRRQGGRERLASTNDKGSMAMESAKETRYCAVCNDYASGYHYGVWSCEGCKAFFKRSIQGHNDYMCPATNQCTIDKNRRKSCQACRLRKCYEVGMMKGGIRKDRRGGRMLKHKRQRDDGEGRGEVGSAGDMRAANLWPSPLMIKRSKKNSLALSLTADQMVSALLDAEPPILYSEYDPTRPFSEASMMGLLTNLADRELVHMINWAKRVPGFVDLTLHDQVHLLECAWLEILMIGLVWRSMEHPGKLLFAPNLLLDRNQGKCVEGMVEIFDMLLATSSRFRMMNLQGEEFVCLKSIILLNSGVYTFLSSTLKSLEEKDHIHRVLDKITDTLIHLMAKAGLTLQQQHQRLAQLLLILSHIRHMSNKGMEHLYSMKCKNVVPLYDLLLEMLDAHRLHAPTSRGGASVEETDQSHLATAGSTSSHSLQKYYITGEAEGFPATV

`Nc1ccc(Cc2ccc(N)cc2)cc1`: the outcome in test [1], in [3], in test [5], in [6], in test [11] and in test [13] was inactive. For the same compound, the Potency entry in [2], in test [4], in test [7], in test [8], in [9] and in test [10] was “inactive” each time. Further, the Potency result in test [12], in test [14], in test [15] and in [16] was “inactive” in each case.
For the compound `CN(N=O)c1ccccc1`, the outcome in test [1], in [3], in test [5], in test [6], in test [11] and in test [18] was inactive. In addition, the Potency result in [2], in test [17], in test [4], in test [7], in test [8] and in test [9] was “inactive” each time. Besides, the Potency entry in test [10], in test [12], in test [14], in [15] and in test [16] was “inactive” in each case.
Regarding `CCNc1nc(NC(C)(C)C)nc(SC)n1`, the result in [1], in test [3], in test [5], in test [6], in [11] and in [13] was inactive. The compound was called inactive in test [18]. Also, the Potency result in test [2], in test [17], in [4], in [9], in [10] and in test [12] was “inactive” throughout. Also, the Potency entry in test [14], in test [15] and in test [16] was “inactive” in each case. In addition, the Potency in test [7] was 47.9 µM (active).
On to `CC(C)(C)C(O)(CCc1ccc(Cl)cc1)Cn1cncn1` (configuration not stated), for which the outcome in test [1], in test [3], in [5], in test [6], in test [11] and in test [13] was inactive. For the same compound, the Potency entry in test [2], in test [4], in [10], in test [12], in test [14] and in [15] was “inactive” in each case. The Potency in test [7] was 17.4 µM (active) and 24.3 µM (active).
For `CCCN(CCC)N=O`, the result in test [1], in test [3], in test [5], in test [6] and in test [11] was inactive. The Potency entry in [2], in [17], in test [4], in test [7], in test [8] and in test [9] was “inactive” throughout. Moreover, the Potency entry in test [10], in test [12], in test [14], in [15] and in test [16] was “inactive” in each case.
Take `NCC(O)c1ccc(O)cc1` (configuration not stated): the outcome in [1], in [3], in test [5], in test [6] and in [11] was inactive. For the same compound, the Potency result in test [2], in test [4], in test [7], in test [8], in [9] and in test [10] was “inactive” in each case. The Potency entry in [12], in test [14], in [15] and in [16] was “inactive” each time.
In the case of `Cc1cc(-c2cc(C)c(N)c(C)c2)cc(C)c1N`, the result in [1], in test [3], in test [5], in test [6], in test [11] and in test [18] was inactive. The Potency entry in test [2], in [17], in test [8], in test [9], in [10] and in test [12] was “inactive” throughout. For the same compound, the Potency result in test [15] and in test [16] was “inactive” each time.
Consider `CC(C)(Cl)Cl`, for which the outcome in [1], in test [3], in test [5], in test [6] and in test [11] was inactive. For the same compound, the Potency entry in test [2], in [4], in test [7], in test [8], in test [9] and in test [10] was “inactive” in each case. Moreover, the Potency result in [12], in test [14], in [15] and in test [16] was “inactive” each time.
Consider `COC(=O)NC(=S)Nc1ccccc1NC(=S)NC(=O)OC`, for which the result in [1], in test [3], in test [5], in [6], in test [11] and in test [18] was inactive. The Potency result in test [2], in [17], in [4], in test [7], in test [8] and in test [9] was “inactive” in each case. The Potency entry in [10], in test [12], in [14], in test [15] and in [16] was “inactive” each time.
For `O=NN1CCCC1`, the result in test [1], in test [3], in test [5], in test [6], in [11] and in [18] was inactive. The Potency result in test [2], in [17], in test [4], in [7], in test [9] and in [10] was “inactive” throughout. In addition, the Potency result in [12], in test [15] and in test [16] was “inactive” throughout.
As to `CC(C)C1(C)N=C(c2nc3ccccc3cc2C(=O)O)NC1=O` (configuration not stated), the outcome in test [1], in [3], in test [5], in [6], in test [11] and in test [13] was inactive. Further, the Potency result in test [2], in [17], in [4], in test [7], in test [8] and in [9] was “inactive” each time. Further, the Potency result in test [10], in test [12], in [14], in test [15] and in test [16] was “inactive” each time.
